Screens from PubChem BioAssay.
CYP2C9 inhib = blockers of cytochrome P450 2C9 activity – biochemical, luminescence, ADME assay, primary screen | 20% of 96,000 active | inhibition, % at 5 µM | CYP2C9 Supersomes, luciferin-H conversion | P11712;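 active means blocking of liver enzyme CYP2C9 beyond about 50% at 5 µM, limit read from the data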
sEH activator = soluble epoxide hydrolase activators, primary screen, biochemical, human sEH; purified human sEH enzymatic activity, activator screen; activation, % at 2 µM; 0.04% of 91,000 active; AID 717, 2007; in the data active means activation above about 37%
Target sequence (P34913 whole entry, looked up): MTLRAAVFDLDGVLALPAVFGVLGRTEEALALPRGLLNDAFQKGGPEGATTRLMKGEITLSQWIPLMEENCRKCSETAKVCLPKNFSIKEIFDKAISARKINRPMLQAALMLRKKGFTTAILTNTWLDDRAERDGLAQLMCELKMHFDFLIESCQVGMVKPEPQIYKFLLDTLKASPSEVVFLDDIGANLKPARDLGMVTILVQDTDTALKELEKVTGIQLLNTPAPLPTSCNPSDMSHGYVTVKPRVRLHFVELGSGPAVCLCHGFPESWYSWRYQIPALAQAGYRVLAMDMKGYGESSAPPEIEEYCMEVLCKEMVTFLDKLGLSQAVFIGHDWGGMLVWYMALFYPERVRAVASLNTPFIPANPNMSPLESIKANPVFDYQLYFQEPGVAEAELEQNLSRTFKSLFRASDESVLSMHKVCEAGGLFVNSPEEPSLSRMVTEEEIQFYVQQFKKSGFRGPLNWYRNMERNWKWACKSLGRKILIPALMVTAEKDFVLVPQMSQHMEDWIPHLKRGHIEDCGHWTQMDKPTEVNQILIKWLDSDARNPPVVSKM
CYP2C9 activ = human CYP2C9 activators, primary screen, biochemical, luminescence; Cytochrome P450 2C9 (Homo sapiens), P11712; recombinant CYP2C9, luciferin-H conversion; active compounds read high; factor 1 = untreated enzyme, 0 = blocked; activation factor at 5 µM; 1.4% of 96,000 active;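 active means activation factor of 2 or more for CYP2C9 at a 5 µM dose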;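 further: 0 = sulfaphenazole-blocked wells and 1 = vehicle-only wells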
CYP2C19 inh = blockers of cytochrome P450 2C19 activity – biochemical, luminescence, ADME assay, primary screen | CYP2C19 Supersomes, luciferin-H EGE luminescence, 30 min | P33261 | AID 778, 2007 | inhibition, % at 5 µM | 21% of 96,000 active;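 active means CYP2C19 inhibition above a set limit at 5 µM in the primary screen, cut at about 50% in these data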;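 further: plate controls were negative control wells for no effect and 2.5 mM tranylcypromine positive control for full effect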
sEH inh = soluble epoxide hydrolase inhibitors, primary screen, biochemical, human sEH; Bifunctional epoxide hydrolase 2 (Homo sapiens), P34913; recombinant human sEH enzymatic activity assay; inhibition, % at 2 µM; 0.34% of 91,000 active; AID 707, 2007; in the data active means inhibition above about 80%
CYP2C19 activ = human CYP2C19 activators, primary screen, biochemical, luminescence; activation factor at 5 µM; AID 1025, 2008; recombinant CYP2C19, luciferin-H EGE luminescence; active compounds read high; 0 = fully inhibited enzyme, 1 = untreated enzyme; 96,000 tested, under 10 active; Cytochrome P450 2C19 (Homo sapiens), P33261;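 active means activation factor of at least 2 at 5 µM in the primary screen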;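 further: 0 = wells with 2.5 mM tranylcypromine and 1 = vehicle-only wells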
Starred values were filed as active, the others as inactive; . = no result shown. The list is not random: actives were taken first. Their share in the collection is about 27%.

SMILES	CYP2C9 inhib	sEH activator	CYP2C9 activ	CYP2C19 inh	sEH inh	CYP2C19 activ
CCOc1ccc(OCC)c(NS(=O)(=O)c2cccc3nsnc23)c1	33	.	0.7	24	.	0.8
Cc1cc(NC(=O)Cn2nc(-c3ccccc3F)ccc2=O)ccc1-n1cnnn1	17	-28	0.8	-3	27	1
CCOC(=O)C1=C(O)/C(=C/c2cn(CC(=O)N3CCCC3)c3ccccc23)SC1=Nc1ccccc1	.	10	.	.	-7	.
O=C(CN1CCN(Cc2ccccc2Cl)C1=O)NC1CCCCCC1	-80	-78	1.8	60*	78	0.4
Cc1nc2cc(NC(=O)NCCC3=CCCCC3)ccc2o1	20	-81	0.8	26	81*	0.7
COc1ccc(NC(=O)c2ccco2)cc1NC(=O)c1cccc(OC(C)C)c1	44	.	0.6	64*	.	0.4
O=C(CCCOc1ccccc1)Nc1ccc(Br)cc1	.	-77	.	.	76	.
Cc1sc2ncnc(NCc3ccccc3)c2c1C	47	1	0.5	75*	-2	0.2
CC1CCN(C(=O)C(Cc2ccccc2)n2cccc2)CC1 (stereo not given)	22	.	0.8	93*	.	0.1
Oc1ccc(N2CCN(C(c3cccs3)c3nnnn3CCc3ccccc3)CC2)cc1 (stereo not given)	27	-14	0.7	-12	12	1.1
Cc1c(C=O)cnn1CCC(=O)O	.	0	.	.	3	.
CC(C)C(=O)c1cn(CC(=O)N2CCCc3ccccc32)c2ccccc12	74*	20	0.3	42	-20	0.6
Cc1cc(C)nc(SCc2nnc(SCC(=O)Nc3ccc(C)c(C)c3)o2)n1	74*	-8	0.3	88*	7	0.1
Cc1cc(C)cc(OCC(=O)Nc2ccccc2N2CCCCC2)c1	39	-4	0.6	-1	-1	1
Nc1nnc(SCc2ccccc2)n1-c1ccccc1	.	6	.	.	-4	.
Cn1c2c(c(=O)n(C)c1=O)C(C(F)(F)F)(C(F)(F)F)N=C(c1ccccc1Cl)N2	73*	12	0.3	1	-9	1
O=C(NCc1ccco1)[C@@H]1CSC2c3ccccc3C(=O)N21 (stereo not given in full)	40	7	0.6	57*	-7	0.4
COc1ccccc1NC(=O)Nn1cnnc1	-12	.	1.1	-20	.	1.2
COc1cc2ccccc2cc1C(=O)Nc1cccnc1	32	0	0.7	44	-1	0.6
CC(C)CCOCc1nc2sc3c(c2c(=O)[nH]1)CCC(C)C3 (stereo not given)	72*	-20	0.3	54*	19	0.5
Cc1cccc(C)c1NC(=O)C(c1ccccc1)N1CCC1=O (stereo not given)	-14	-2	1.1	-5	2	1.1
COc1cc(C2C3C(=O)N(Cc4ccccc4)C(=O)C3ON2c2ccccc2)cc(OC)c1O (stereo not given)	56*	-18	0.4	19	20	0.8
CCNCc1cc(Br)c(OCC(=O)Nc2ccccc2)c(OC)c1	.	-10	.	.	14	.
Cc1nc2c(-c3ccccc3)c(C)nn2c(C)c1CCC(=O)NC(C)CCc1ccco1 (stereo not given)	38	3	0.6	52*	-4	0.5
CCOC(=O)N1CCN(S(=O)(=O)c2ccc3c(c2)CCN3C(=O)CC)CC1	27	8	0.7	20	-7	0.8
SMILES	CYP2C9 inhib	sEH activator	CYP2C9 activ	CYP2C19 inh	sEH inh	CYP2C19 activ
CCC(C)c1ccccc1NC(=O)COC(=O)c1ccc(C)c(NC(=O)c2ccco2)c1 (stereo not given)	44	6	0.6	75*	-3	0.3
COCCNC(=O)c1ccccc1NC(=O)c1ccc(OC)c(OC)c1	33	.	0.7	3	.	1
CC(=O)c1ccc(Nc2nc(C)nc3c2oc2ccccc23)cc1	12	.	0.9	-16	.	1.2
CCOc1ccc(OCc2ccc(C(=O)Nc3cccnc3)o2)cc1	29	-5	0.7	27	8	0.7
COc1cc(C)c(C(C)C)cc1S(=O)(=O)n1cnc(C)c1	-8	.	1.1	17	.	0.8
Cn1c(-c2ccc(Br)o2)nc2ccccc21	38	1	0.6	75*	-2	0.3
CC(C)Oc1ccc(/C(O)=C2/C(=O)C(=O)N(CCN(C)C)C2c2ccco2)cc1 (stereo not given)	-22	0	1.2	-7	2	1.1
CCN(CC)c1ccc(CN(C(=O)c2ccco2)C2CCS(=O)(=O)C2)cc1 (stereo not given)	58*	4	0.4	57*	-4	0.4
COc1ccccc1CN1C(=O)CN(C2CCCC2)C(=O)C1c1ccc(F)cc1 (stereo not given)	24	12	0.8	21	-13	0.8
COC(=O)c1cc2ccccc2c(=O)s1	-42	2	1.4	61*	0	0.4
N/C(=N\OS(=O)(=O)c1ccc2ccccc2c1)c1ccncc1	68*	-9	0.3	30	9	0.7
CC/C(C)=N\N=C\c1c(O)n(CC)c2cc(C3=NNC(=O)CC3)ccc12	.	-8	.	.	8	.
CCOc1cc(C2NC(=O)NC(C)=C2C(=O)OCc2ccccc2)ccc1O (stereo not given)	71*	1	0.3	59*	-1	0.4
CCOC(=O)C1CCN(S(=O)(=O)c2ccc3c4c(cccc24)C(=O)N3)CC1	39	-6	0.6	8	6	0.9
O=C(Nc1cccc(C(F)(F)F)c1)NC1CCCCC1	-15	-94	1.2	10	94*	0.9
COc1ccccc1C(=O)Nc1cccc(-c2cn3ccsc3n2)c1	29	-6	0.7	13	10	0.9
Cc1nc2ccc(S(=O)(=O)NC(C(=O)NCc3ccco3)C(C)C)cc2s1 (stereo not given)	13	.	0.9	6	.	0.9
C(=N\n1cnnc1)/c1ccc(OC2CSC2)cc1	85*	.	0.1	93*	.	0.1
O=C(c1cccc(COc2ccc(Cl)cc2Cl)c1)N1CCN(c2ccccn2)CC1	70*	18	0.3	54*	-18	0.5
CSc1ccccc1N=Cc1nc(-c2ccccc2)oc1O	7	-1	0.9	68*	0	0.3
COc1ccc(N(CC(=O)NCc2ccc3c(c2)OCO3)S(=O)(=O)c2c(C)nn(C)c2C)cc1	16	-2	0.8	87*	6	0.1
